SMILES strings stand for the structures. Whole data set: some 110,000 compounds, median “z-score” near -0.1, cut for the highest 2% near 2. For the sample, the highest values were picked, then their nearest neighbours and some compounds at random. Activity calls are given as the source filed them.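 Rule for the calls: active = z-score in the third read window above 3 or below -3; inactive = the rest.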

For the test, the target named is Metabotropic glutamate receptor 8 (Rattus norvegicus) (UniProt P70579). As to the kind of experiment: rat mGluR8 modulators via GIRK flux, primary screen, cell-based, thallium flux, HTS (AID 488969). The following applies: HEK293 rat mGluR8, GIRK (G protein-gated inwardly rectifying potassium channel) thallium flux, FluoZin2; at 10 µM; stronger effect = higher value; submaximal glutamate (EC20) added with thallium.
Metabotropic glutamate receptor 8 (Rattus norvegicus), sequence (P70579 whole entry, looked up): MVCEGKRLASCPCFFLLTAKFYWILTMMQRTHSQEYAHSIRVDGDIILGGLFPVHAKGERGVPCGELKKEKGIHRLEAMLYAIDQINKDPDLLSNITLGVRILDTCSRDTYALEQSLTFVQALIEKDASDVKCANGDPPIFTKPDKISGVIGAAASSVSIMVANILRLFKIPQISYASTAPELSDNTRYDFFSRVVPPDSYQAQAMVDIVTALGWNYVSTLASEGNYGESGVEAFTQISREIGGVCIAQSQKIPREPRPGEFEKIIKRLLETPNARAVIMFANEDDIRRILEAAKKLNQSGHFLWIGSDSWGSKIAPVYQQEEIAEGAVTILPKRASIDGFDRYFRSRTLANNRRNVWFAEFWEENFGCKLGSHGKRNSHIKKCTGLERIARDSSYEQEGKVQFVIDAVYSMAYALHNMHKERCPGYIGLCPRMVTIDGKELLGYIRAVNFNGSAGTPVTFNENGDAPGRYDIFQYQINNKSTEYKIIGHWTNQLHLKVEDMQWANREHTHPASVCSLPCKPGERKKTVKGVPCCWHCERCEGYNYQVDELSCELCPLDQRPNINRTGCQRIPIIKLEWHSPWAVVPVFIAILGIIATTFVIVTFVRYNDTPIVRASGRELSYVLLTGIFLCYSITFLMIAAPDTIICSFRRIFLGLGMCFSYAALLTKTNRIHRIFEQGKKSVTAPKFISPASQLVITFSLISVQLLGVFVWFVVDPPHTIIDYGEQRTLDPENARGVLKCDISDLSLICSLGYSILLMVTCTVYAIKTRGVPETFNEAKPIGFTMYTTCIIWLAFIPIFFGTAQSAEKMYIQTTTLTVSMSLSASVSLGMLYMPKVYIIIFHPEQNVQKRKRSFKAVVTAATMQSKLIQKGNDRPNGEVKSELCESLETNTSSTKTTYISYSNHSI
On to `Cc1ccc(Nc2nc(C)c(CCC(C)C)c(=O)[nH]2)cc1`, for which the z-score stood at 0.22.
For `CC(=O)Nc1ccc(S(=O)(=O)N(C)CC(=O)OCC(=O)Nc2cccnc2Cl)cc1` the value was -0.172; for `O=C(O)C1CCCCN1S(=O)(=O)c1ccc2ccccc2c1` (centres undefined), -0.217; for `CC1CCN(CC(O)COC2CCC(C(C)(C)C)CC2)CC1` (centres undefined), 4.18 (active).
The result for `Cc1csc(NC(=S)Nc2cccc(Cl)c2)n1` reads 14.7 (active); that for `COc1ccc(-c2noc(-c3ccccc3C(=O)Nc3cccnc3)n2)cc1OC`, 0.205.
For `Cn1c(SCc2cc(=O)[nH]c3ccccc23)nnc1-c1ccco1` the value was -0.244.
On to `CC(C)C(=O)NC(=S)Nc1ccccc1C(F)(F)F`, for which the z-score was found to be 0.0217.
For `CN(C)CCNc1oc(-c2cccc(Cl)c2)nc1C#N` the value was 2.54.
For `CCNC(=O)CC1SC(=Nc2cccc(Cl)c2C)N(C)C1=O` (centres undefined), the z-score came out at 0.271.
The result for `CCOC(=O)c1nc2cc3n(c(C)c-2c1C)C(C)C(C)=C3C` (centres undefined) reads -0.0669; that for `CCC(C(=O)OCC(=O)Nc1ccc(Cl)c(S(=O)(=O)N(C)C)c1)c1ccccc1` (centres undefined), -2.23.
As for `COc1ccc(/C=C/C(=O)NC(=S)NNC(=O)c2ccco2)cc1`, the z-score was 0.921.
Turning to `O=C(O)CCC(=O)Nc1ccc(N2CCCCC2)c(C(=O)O)c1`, the z-score was 0.0405.
The result for `O=C(CN(C(=O)Cn1nnc(-c2cccs2)n1)c1ccc2c(c1)OCCO2)NC1CCCCC1` reads -0.0843.
For `CC1CCN(c2cc(N3CCOCC3)c(F)cc2[N+](=O)[O-])CC1` the value was -0.674; for `CC(C)c1nnc(SCC(=O)NCc2ccc3c(c2)OCO3)n1C`, -0.49; for `O=C(Cc1ccccc1)NC(NNc1ccccc1)(C(F)(F)F)C(F)(F)F`, -0.447.
For `COc1ccc(C2CC(c3ccc(Cl)c(Cl)c3)Nc3nc(N)nn32)cc1` (centres undefined) the value was 3.08 (active).
In the case of `Cc1cccc(-c2noc(CCCC(=O)N3CCOCC3)n2)c1`, the z-score is -0.139.
For the compound `S=C(Nc1ccc(OCc2ccccc2)cc1)Nc1cccc(Cl)c1Cl`, the z-score worked out at 0.844.
For `COCCn1c(SCC(=O)Nc2ccc(N3CCOCC3)cc2)nc2ccccc21` the value was -0.228; for `COC(=O)c1cc(NC(=O)c2ccoc2C)cc(C(=O)OC)c1`, 4.89 (active).
For `COC(=O)c1c(NC(=O)CN(c2ccccc2)S(C)(=O)=O)sc2c1CCCC2` the value was 0.77.
For `COc1ccccc1NC(=O)C(=O)NNC(=O)c1ccco1` the value was 2.81; for `CCOc1cc(C(=O)OCC(=O)c2c(N)n(C)c(=O)n(C)c2=O)cc(OCC)c1OCC`, -0.112.
Turning to `S=c1[nH]nc(Cc2cccc3ccccc23)n1-c1ccccc1`, the z-score was found to be -0.324.
For `CCCCc1nc(N2CCOCC2)c(C#N)c2c1COC(C)(C)C2` the value was -0.434; for `CCOc1ccc(Cn2ccnc2CCl)cc1[N+](=O)[O-]`, -0.00871; for `O=C(Cc1ccccc1)N/N=C/c1ccc([N+](=O)[O-])s1`, 0.543.
In turn, `CC(=O)CC1(O)C(=O)N(Cc2ccccc2)c2ccccc21` (centres undefined) came in with a z-score of 0.034.
For the compound `O=C(Nc1ccc(N2CCOCC2)cc1)C1CCCN(S(=O)(=O)c2cccc(C(F)(F)F)c2)C1` (centres undefined), the z-score is 2.63.
`Cc1cc(-c2n[nH]c(=S)n2Cc2ccccc2)cs1`: the z-score stood at 0.453.
`Cc1[nH]n(-c2ccccc2)c(=O)c1/C=N/c1ccccn1` returned a z-score of 2.61.
For `Cc1nn(CC(=O)Nc2cccc(S(N)(=O)=O)c2)c(C)c1[N+](=O)[O-]` the value was -0.212; for `Cc1ccc(-c2n[nH]c(=S)n2Cc2ccccc2)cc1`, -0.277.
The result for `CC(/C=N/n1c(COc2ccccc2)n[nH]c1=S)=C\c1ccccc1` reads 1.93; that for `Cc1ccc(-c2cc(C(=O)Nc3cc(C)on3)c3ccccc3n2)cc1`, -0.321.
For `COc1ccc(OC)c(-c2cc(C(=O)Nc3cc(C)on3)no2)c1` the value was 0.941; for `COc1ccc(CC(=O)NCc2ccc3c(c2)OCO3)cc1`, -0.347.
Compound `CCCCOc1cccc(C(=O)NC(=S)Nc2cccc(C(F)(F)F)c2)c1` came in with a z-score of 1.84.
For `CCOC(=O)c1cc(-c2ccc(OC(F)F)cc2)nc2nc(SC)[nH]c(=O)c12` the value was -0.208; for `CC(NS(=O)(=O)c1ccccc1)C(=O)Nc1ccc(S(N)(=O)=O)cc1` (centres undefined), 0.246; for `Cc1cc(C)nc(SCC(=O)c2c(N)n(C)c(=O)n(C)c2=O)n1`, -0.282.
In turn, `Cc1cc(C(=O)NCCCC(=O)O)c(C)o1` gave a z-score of -0.154.
For `CCOc1ccc(NC(=O)CSCC(=O)O)cc1` the value was -0.178; for `Cc1cc(N2CCC(C(=O)NC3CC3)CC2)nc(-c2ccccc2)n1`, 1.41; for `Cc1ccc(-c2cc(-c3n[nH]c(=S)o3)c3ccccc3n2)cc1`, 8.6 (active).
`CCSc1nc2ccccc2c(=O)n1OCC(=O)OC` gave a z-score of -0.148.
The result for `COc1ccc(C/C(C)=N/NC(=S)Nc2ccc(C)c(C)c2)cc1` reads 1.65.
The result for `CCS(=O)(=O)N1CCN(c2ccc(Cl)cc2[N+](=O)[O-])CC1` reads 0.325; that for `CCOCC(=O)Nc1nnc(Cc2ccc(OC)cc2)s1`, -0.115; that for `Cc1ccc(S(=O)(=O)Cc2ccc(C(=O)NCc3ccc4c(c3)OCO4)o2)cc1`, -0.326.
Compound `CCCSc1cc(NCCOC(C)=O)c([N+](=O)[O-])c2nonc12` displayed a z-score of 2.48.
`O=C(c1ccc(OCC2CCCO2)cc1)N1CCN(c2ccccc2)CC1` (centres undefined): the z-score is -0.525.
The result for `Cn1nnc2cc(C(=O)NCc3ccco3)ccc21` reads 0.326; that for `COC(=O)c1ccc(CSc2nnc(Nc3ccc(OC)cc3)s2)o1`, 0.755.
For `C/C=C(\C)c1nnc(NC(=O)c2ccco2)s1` the value was -0.358; for `O=C(Nc1cccc(F)c1)NC1CCCCC1`, 0.258; for `CC1Cc2ccccc2N1C(=O)Cc1cccs1` (centres undefined), -0.395.
For `CN(CCC#N)C(=O)CSc1ncnc2sc(-c3ccccc3)cc12` the value was 8.2 (active); for `CCOc1ccc(Br)cc1/C(C)=N\NC1=NCCN1`, 3.75 (active).
For `Cc1cnc(NC(=O)COc2cccc3c2OC(C)(C)C3)s1`, the z-score stood at 0.713.
The compound `CC(C)c1ccc(S(=O)(=O)c2n[nH]n3c2nc(=O)c2ccccc23)cc1` yielded a z-score of 2.66.
In turn, `Cc1ccc(-c2cc(C(=O)N3CCN(C(=O)c4ccco4)CC3)no2)cc1` came in with a z-score of -0.304.
Turning to `COc1cccc(C2=NN(C(=O)c3ccccc3)C(O)(C(F)(F)F)C2)c1` (centres undefined), the z-score turned out to be 2.79.
As for `Oc1[nH]c2ccccc2c1N=Nc1ccccc1F`, the z-score was 0.0754.
For `COC(=O)c1c(NS(C)(=O)=O)sc2c1CCCC2` the value was 0.0189; for `COc1cccc(NC(=O)CN(c2cccc(F)c2)S(C)(=O)=O)c1`, -0.058; for `COc1ccc(/C=N/n2c(N)nc(-c3ccccc3)c2-c2ccccc2)cc1`, -0.377.
The result for `O=C(Nc1ccc2c(c1)OCCO2)C1CCN(c2cnccn2)CC1` reads 2.51; that for `CCCCN(CCCC)C(=O)c1ccccc1NC(=O)CN1C(=O)c2ccccc2C1=O`, -0.366.
The result for `COC(=O)NNC(=O)c1cccc(C)c1` reads -0.067; that for `S=c1[nH]nc(-c2ccc(Br)cc2)n1Cc1ccco1`, 2.41.
`Cc1ccc(OCC(=O)N/N=C/c2cccn2C)cc1`: the z-score was 1.01.
The result for `CCn1nc(C(=O)OCC(=O)c2ccc3c(c2)OCCO3)c2ccccc2c1=O` reads -0.721; that for `CCOC(=O)CN1C(=O)C(C)(C)Oc2ccc(C(=O)Nc3ccccc3)cc21`, -0.637; that for `CC1CN=C2C(C(=O)Nc3ccccc3)=C(O)CC(c3ccccc3)N21` (centres undefined), 2.31.
For the compound `O=C(NC(=S)NCCc1ccccc1)c1ccco1`, the z-score was 13 (active).
The result for `O=C(Cc1c[nH]c2ccccc12)NCc1ccc(Cl)cc1` reads 0.348; that for `CCc1nnc(NC(=O)C2COc3ccccc3O2)s1` (centres undefined), 0.0066; that for `Cc1cc(C(=O)NC(=S)Nc2ccccc2N2CCCC2)ccc1[N+](=O)[O-]`, 0.156.
The result for `O=C(CCc1ccc(S(=O)(=O)NC2CCCCC2)cc1)N(Cc1ccccc1)Cc1ccccc1` reads -0.22; that for `Cc1ccc(-c2nnn(CC(=O)NC3CC4CCC3C4)n2)cc1` (centres undefined), 5.1 (active).
The result for `O=C(NC(=S)Nc1nc2ccccc2s1)c1cccs1` reads 11.7 (active); that for `Cc1ccc(C)c(NC(=S)N2CCC(c3nc4ccccc4s3)CC2)c1`, 0.656.
Take `Cc1ccccc1NC(=S)NC(=O)CCc1ccccc1`: the z-score was 2.94.
In turn, `COc1ccccc1-n1c(SCC(=O)N2CCCCC2)nnc1-c1ccccc1O` came in with a z-score of -0.514.
`Cc1ccc(N2CC(C(=O)Nc3ccncc3)CC2=O)cc1` (centres undefined) registered a z-score of -0.196.
The result for `CCCN1C2=C(C(=O)CCC2)C(c2ccc(F)cc2)C2=C1c1ccccc1C2=O` (centres undefined) reads -0.266; that for `CCOc1ccccc1OCCCC(=O)Nc1sccc1C(N)=O`, 0.813; that for `COc1ccc(-c2noc(-c3ccccc3Cl)n2)cc1OC`, -0.738.
The result for `O=C(c1cc(-c2ccccc2)on1)N1CCN(C(=O)c2ccco2)CC1` reads 2.21; that for `COc1ccc(S(=O)(=O)N2CCN(C(=O)NCc3ccccc3)CC2)cc1`, -0.0685; that for `CCOC(=O)c1cc(-c2ccccc2)sc1NC(=O)c1ccc(OC)cc1`, -0.199.
For `CC(=O)c1cccc(NC(=S)NC2CC2)c1` the value was -0.023; for `CCOC(=O)c1cnc2ccc(C)cc2c1Sc1ccc(F)cc1`, -0.262; for `CC(C)NC(=S)N=Nc1c(O)[nH]c2ccc(C(C)C)cc12`, 0.589.
With `FC(F)(F)c1nc2ccccc2nc1N/N=C\c1ccccc1`, the z-score came to 0.3.
For `CCn1cc(Br)c(C(=O)Nc2cccc(Cl)c2)n1` the value was -0.412.
The result for `CS(=O)(=O)c1ccc(Cl)c(S(=O)(=O)NCc2ccccc2)c1` reads 0.117; that for `COCCSc1nnc(-c2cccc(C#N)c2)n1C`, 2.31.
The result for `CCN(CC)CC(=O)NC12CC3CC(CC(C3)C1)C2` reads 2.42; that for `CCOC(=O)NC1(NCC(C)C)Oc2ccccc2O1`, -0.313.
Turning to `Cc1ccc(S(=O)(=O)/N=C(/NC(=S)Nc2ccccc2)c2ccccc2)cc1`, the z-score came to 0.34.
The result for `Cc1ccc(-c2c(C)n([O-])c3c([n+]2=O)CCCCC3)o1` reads -0.48; that for `COCC(=O)NC1CCN(C(=O)Nc2ccc(Br)cc2)CC1`, -0.036; that for `O=C(Nc1nnc(-c2cccs2)o1)c1cccc(F)c1`, 4.44 (active).
The result for `Fc1ccc(CN2C3=NCCCN3c3ccccc32)cc1` reads -0.37.

Source of the values: PubChem BioAssay AID488969 (Vanderbilt High Throughput Screening Facility, 2010).
